Measurements reported in PMC7862700, “An all-to-all approach to the identification of sequence-specific readers for epigenetic DNA modifications on cytosine”.

Experiments:
Experiment in all cases: DAPPL (digital affinity profiling via proximity ligation, sequencing); 10 mM Tris-HCl pH 7.5, 50 mM NaCl, 1 mM DTT, 4% glycerol, room temperature, 30 min; GST-TFs on glutathione beads, 16-mer random dsDNA library, 0.1% formaldehyde crosslink after washing; high values mean tight binding
[1] = molecular target: T1, FEV (Homo sapiens, UniProt Q99581 1-238); conditions: protein: recombinant; tags: N-terminal GST; dsDNA, one strand shown
T1 sequence: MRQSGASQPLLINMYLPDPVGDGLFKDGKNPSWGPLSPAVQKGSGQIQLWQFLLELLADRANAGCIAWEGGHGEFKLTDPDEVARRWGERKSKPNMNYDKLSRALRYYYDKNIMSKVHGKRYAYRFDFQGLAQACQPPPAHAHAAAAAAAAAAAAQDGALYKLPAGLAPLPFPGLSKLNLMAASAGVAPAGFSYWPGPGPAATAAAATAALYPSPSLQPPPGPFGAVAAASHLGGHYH
Summary of the method: (§1)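 Human transcription factors carrying a GST fusion were produced in yeast, bound to glutathione beads, tagged with DNA barcodes and pooled together with a tag-only sample. Each pool was held with 200 nmole of a random double-stranded 16-mer DNA library in Tris/NaCl/DTT/glycerol buffer for 30 min at room temperature, then washed, crosslinked in 0.1% formaldehyde, proximity-ligated with BsaI/T4 ligase (1 h, 37 °C), PCR-amplified and sequenced on an Illumina NextSeq500. Binding signal is the read frequency of each hexamer for a given factor divided by its frequency in the tag-only sample.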

[2] = molecular target: ETV5 (Homo sapiens, UniProt P41161 1-510); conditions: protein: recombinant; tags: N-terminal GST; dsDNA, one strand shown
Sequence of ETV5 (P41161 whole entry): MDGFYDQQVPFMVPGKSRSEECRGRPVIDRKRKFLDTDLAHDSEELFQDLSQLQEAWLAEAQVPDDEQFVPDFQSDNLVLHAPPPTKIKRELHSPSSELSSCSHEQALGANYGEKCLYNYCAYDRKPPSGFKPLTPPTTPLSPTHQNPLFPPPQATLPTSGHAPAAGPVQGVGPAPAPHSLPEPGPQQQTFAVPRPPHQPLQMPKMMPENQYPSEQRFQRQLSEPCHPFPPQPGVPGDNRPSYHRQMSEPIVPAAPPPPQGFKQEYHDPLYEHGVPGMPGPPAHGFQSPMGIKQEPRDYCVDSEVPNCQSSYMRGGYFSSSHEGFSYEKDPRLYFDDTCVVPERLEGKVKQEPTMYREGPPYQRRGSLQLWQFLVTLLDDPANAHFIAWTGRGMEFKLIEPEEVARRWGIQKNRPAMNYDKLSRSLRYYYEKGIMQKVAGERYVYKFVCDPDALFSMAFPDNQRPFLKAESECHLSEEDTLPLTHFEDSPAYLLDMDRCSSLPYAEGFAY
Summary of the method: as §1

[3] = molecular target: HSF1 (Homo sapiens, UniProt Q00613 1-529); conditions: protein: recombinant; tags: N-terminal GST; chain copies: 3; dsDNA, one strand shown
Sequence of HSF1 (Q00613 whole entry): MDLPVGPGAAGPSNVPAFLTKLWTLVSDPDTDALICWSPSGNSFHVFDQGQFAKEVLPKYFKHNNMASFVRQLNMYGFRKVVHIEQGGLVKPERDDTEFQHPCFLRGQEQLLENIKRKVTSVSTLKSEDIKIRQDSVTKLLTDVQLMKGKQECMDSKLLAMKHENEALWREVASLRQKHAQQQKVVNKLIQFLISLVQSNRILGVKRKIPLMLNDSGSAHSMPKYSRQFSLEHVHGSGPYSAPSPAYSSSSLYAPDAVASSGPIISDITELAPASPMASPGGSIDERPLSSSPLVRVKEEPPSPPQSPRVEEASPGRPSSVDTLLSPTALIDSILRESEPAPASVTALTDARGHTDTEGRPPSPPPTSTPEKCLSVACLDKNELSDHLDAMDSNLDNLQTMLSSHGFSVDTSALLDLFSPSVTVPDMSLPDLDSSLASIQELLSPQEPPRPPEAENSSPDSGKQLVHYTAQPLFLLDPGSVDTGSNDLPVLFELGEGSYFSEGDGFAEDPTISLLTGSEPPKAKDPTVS
Summary of the method: as §1

[4] = molecular target: T2, SPIC (Homo sapiens, UniProt Q8N5J4 1-248); conditions: protein: recombinant; tags: N-terminal GST; dsDNA, one strand shown
T2 sequence: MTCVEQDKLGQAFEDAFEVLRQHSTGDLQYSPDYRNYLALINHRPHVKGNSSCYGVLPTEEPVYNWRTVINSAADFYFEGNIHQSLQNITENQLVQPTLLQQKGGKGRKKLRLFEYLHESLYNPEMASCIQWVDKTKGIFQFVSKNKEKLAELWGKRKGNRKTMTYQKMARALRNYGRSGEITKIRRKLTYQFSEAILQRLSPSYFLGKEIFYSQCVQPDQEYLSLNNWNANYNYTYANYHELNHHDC
Summary of the method: as §1

[5] = molecular target: ELF4 (Homo sapiens, UniProt Q99607 1-663); conditions: protein: recombinant; tags: N-terminal GST; dsDNA, one strand shown
Sequence of ELF4 (Q99607 whole entry): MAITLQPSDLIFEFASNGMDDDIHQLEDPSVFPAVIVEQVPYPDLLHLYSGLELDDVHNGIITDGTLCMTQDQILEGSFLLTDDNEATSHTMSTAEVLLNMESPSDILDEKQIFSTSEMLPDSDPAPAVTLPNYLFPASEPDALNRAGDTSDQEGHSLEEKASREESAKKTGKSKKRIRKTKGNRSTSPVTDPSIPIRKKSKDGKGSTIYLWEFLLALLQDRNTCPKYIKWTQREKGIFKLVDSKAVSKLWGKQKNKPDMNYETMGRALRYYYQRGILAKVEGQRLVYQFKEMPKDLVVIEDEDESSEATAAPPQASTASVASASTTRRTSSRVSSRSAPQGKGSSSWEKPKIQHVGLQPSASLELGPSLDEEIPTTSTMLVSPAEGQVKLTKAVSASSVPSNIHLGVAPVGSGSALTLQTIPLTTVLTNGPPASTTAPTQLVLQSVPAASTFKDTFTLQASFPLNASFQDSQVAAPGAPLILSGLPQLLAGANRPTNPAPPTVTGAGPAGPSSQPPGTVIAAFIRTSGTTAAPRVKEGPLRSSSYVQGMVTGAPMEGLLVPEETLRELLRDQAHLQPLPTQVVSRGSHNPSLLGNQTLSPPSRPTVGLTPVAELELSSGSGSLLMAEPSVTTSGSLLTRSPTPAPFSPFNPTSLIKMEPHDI
Summary of the method: as §1

[6] = molecular target: T3, ELK4 (Homo sapiens, UniProt P28324-2 1-405); conditions: protein: recombinant; tags: N-terminal GST; dsDNA, one strand shown
T3 sequence: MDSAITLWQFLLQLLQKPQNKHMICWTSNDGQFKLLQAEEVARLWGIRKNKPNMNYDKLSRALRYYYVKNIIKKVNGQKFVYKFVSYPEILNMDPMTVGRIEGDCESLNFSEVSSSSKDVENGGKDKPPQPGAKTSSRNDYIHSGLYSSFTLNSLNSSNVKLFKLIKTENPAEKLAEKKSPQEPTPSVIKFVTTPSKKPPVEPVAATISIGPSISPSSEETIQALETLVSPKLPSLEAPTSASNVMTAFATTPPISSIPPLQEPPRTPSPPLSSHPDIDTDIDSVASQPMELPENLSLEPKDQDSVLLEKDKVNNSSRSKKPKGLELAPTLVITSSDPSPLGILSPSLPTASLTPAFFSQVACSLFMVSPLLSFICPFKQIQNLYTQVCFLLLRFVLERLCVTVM
Summary of the method: as §1

[7] = molecular target: T4, ETV2 (Homo sapiens, UniProt O00321 1-342); conditions: protein: recombinant; tags: N-terminal GST; dsDNA, one strand shown
T4 sequence: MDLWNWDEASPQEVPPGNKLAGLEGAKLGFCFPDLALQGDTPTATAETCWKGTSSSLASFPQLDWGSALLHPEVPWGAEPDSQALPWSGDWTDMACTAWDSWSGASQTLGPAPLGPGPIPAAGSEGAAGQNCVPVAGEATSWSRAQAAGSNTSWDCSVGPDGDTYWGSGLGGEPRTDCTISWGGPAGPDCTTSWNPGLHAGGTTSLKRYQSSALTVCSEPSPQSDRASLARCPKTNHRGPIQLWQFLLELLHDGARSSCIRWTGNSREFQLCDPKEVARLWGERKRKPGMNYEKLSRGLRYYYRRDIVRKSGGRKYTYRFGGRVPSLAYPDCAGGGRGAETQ
Summary of the method: as §1

[8] = molecular target: T5, ELF3 (Homo sapiens, UniProt P78545 1-371); conditions: protein: recombinant; tags: N-terminal GST; dsDNA, one strand shown
T5 sequence: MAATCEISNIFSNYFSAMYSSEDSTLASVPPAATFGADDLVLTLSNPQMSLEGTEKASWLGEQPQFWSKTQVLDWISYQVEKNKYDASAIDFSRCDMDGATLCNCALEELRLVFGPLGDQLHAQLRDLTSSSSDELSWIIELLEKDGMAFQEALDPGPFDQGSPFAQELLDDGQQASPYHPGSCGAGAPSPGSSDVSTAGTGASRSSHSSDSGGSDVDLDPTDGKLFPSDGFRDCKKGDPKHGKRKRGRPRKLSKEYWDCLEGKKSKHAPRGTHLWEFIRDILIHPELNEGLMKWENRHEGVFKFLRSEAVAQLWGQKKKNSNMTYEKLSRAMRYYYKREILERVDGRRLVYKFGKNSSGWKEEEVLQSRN
Summary of the method: as §1

[9] = molecular target: CRX (Homo sapiens, UniProt O43186 1-299); conditions: protein: recombinant; tags: N-terminal GST; dsDNA, one strand shown
Sequence of CRX (O43186 whole entry): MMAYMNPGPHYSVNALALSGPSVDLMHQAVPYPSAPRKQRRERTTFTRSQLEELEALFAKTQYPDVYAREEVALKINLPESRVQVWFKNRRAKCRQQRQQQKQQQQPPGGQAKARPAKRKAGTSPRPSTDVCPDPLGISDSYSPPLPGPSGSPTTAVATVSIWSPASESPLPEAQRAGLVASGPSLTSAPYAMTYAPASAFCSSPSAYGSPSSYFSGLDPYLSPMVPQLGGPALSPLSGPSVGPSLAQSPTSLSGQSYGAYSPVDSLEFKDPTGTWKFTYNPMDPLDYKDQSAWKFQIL
Summary of the method: as §1

[10] = molecular target: ETV1 (Homo sapiens, UniProt P50549 1-477); conditions: protein: recombinant; tags: N-terminal GST; dsDNA, one strand shown
Sequence of ETV1 (P50549 whole entry): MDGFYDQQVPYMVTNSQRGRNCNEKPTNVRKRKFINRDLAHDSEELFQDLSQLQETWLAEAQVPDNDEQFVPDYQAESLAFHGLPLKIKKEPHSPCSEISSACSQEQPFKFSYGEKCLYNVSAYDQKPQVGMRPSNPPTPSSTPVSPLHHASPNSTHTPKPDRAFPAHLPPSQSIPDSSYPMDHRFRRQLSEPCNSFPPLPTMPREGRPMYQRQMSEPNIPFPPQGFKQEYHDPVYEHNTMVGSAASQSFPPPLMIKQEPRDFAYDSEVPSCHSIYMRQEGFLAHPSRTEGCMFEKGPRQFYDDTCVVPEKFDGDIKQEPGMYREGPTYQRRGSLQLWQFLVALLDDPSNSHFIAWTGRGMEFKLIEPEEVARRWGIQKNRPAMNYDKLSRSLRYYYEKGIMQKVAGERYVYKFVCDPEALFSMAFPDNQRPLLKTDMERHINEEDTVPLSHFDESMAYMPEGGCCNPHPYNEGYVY
Summary of the method: as §1

Sequence | binding signal [1] | binding signal [2] | binding signal [3] | binding signal [4] | binding signal [5] | binding signal [6] | binding signal [7] | binding signal [8] | binding signal [9] | binding signal [10]
ATCCCT | 1.3 fold enrichment (6-mer frequency, TF over GST control) | 1.3 fold enrichment (6-mer frequency, TF over GST control) | 1.64 fold enrichment (6-mer frequency, TF over GST control) | 1.27 fold enrichment (6-mer frequency, TF over GST control) | 1.38 fold enrichment (6-mer frequency, TF over GST control) | 1.33 fold enrichment (6-mer frequency, TF over GST control) | 1.13 fold enrichment (6-mer frequency, TF over GST control) | 1.22 fold enrichment (6-mer frequency, TF over GST control) | 2.17 fold enrichment (6-mer frequency, TF over GST control) | 1.21 fold enrichment (6-mer frequency, TF over GST control)
TTCTAC | 1.5 fold enrichment (6-mer frequency, TF over GST control) | 1.55 fold enrichment (6-mer frequency, TF over GST control) | 2.46 fold enrichment (6-mer frequency, TF over GST control) | 1.7 fold enrichment (6-mer frequency, TF over GST control) | 1.48 fold enrichment (6-mer frequency, TF over GST control) | 1.59 fold enrichment (6-mer frequency, TF over GST control) | 1.53 fold enrichment (6-mer frequency, TF over GST control) | 1.64 fold enrichment (6-mer frequency, TF over GST control) | 1.69 fold enrichment (6-mer frequency, TF over GST control) | 1.56 fold enrichment (6-mer frequency, TF over GST control)
TCCCTC | 1.56 fold enrichment (6-mer frequency, TF over GST control) | 1.43 fold enrichment (6-mer frequency, TF over GST control) | 1.38 fold enrichment (6-mer frequency, TF over GST control) | 1.35 fold enrichment (6-mer frequency, TF over GST control) | 1.7 fold enrichment (6-mer frequency, TF over GST control) | 1.78 fold enrichment (6-mer frequency, TF over GST control) | 1.43 fold enrichment (6-mer frequency, TF over GST control) | 1.43 fold enrichment (6-mer frequency, TF over GST control) | 1.41 fold enrichment (6-mer frequency, TF over GST control) | 1.43 fold enrichment (6-mer frequency, TF over GST control)
CTTTCC | 2.15 fold enrichment (6-mer frequency, TF over GST control) | 2.04 fold enrichment (6-mer frequency, TF over GST control) | 2.13 fold enrichment (6-mer frequency, TF over GST control) | 1.82 fold enrichment (6-mer frequency, TF over GST control) | 1.9 fold enrichment (6-mer frequency, TF over GST control) | 1.94 fold enrichment (6-mer frequency, TF over GST control) | 2.11 fold enrichment (6-mer frequency, TF over GST control) | 1.63 fold enrichment (6-mer frequency, TF over GST control) | 1.54 fold enrichment (6-mer frequency, TF over GST control) | 1.91 fold enrichment (6-mer frequency, TF over GST control)
AATTTA | 1.16 fold enrichment (6-mer frequency, TF over GST control) | 1.27 fold enrichment (6-mer frequency, TF over GST control) | 1.44 fold enrichment (6-mer frequency, TF over GST control) | 1.21 fold enrichment (6-mer frequency, TF over GST control) | 1.21 fold enrichment (6-mer frequency, TF over GST control) | 1.22 fold enrichment (6-mer frequency, TF over GST control) | 1.13 fold enrichment (6-mer frequency, TF over GST control) | 1.36 fold enrichment (6-mer frequency, TF over GST control) | 1.59 fold enrichment (6-mer frequency, TF over GST control) | 1.22 fold enrichment (6-mer frequency, TF over GST control)
GAATGT | 1.07 fold enrichment (6-mer frequency, TF over GST control) | 1.07 fold enrichment (6-mer frequency, TF over GST control) | 1.88 fold enrichment (6-mer frequency, TF over GST control) | 1.11 fold enrichment (6-mer frequency, TF over GST control) | 1.07 fold enrichment (6-mer frequency, TF over GST control) | 1.07 fold enrichment (6-mer frequency, TF over GST control) | 1.03 fold enrichment (6-mer frequency, TF over GST control) | 1.2 fold enrichment (6-mer frequency, TF over GST control) | 1.02 fold enrichment (6-mer frequency, TF over GST control) | 1.03 fold enrichment (6-mer frequency, TF over GST control)
CTAACT | 1.34 fold enrichment (6-mer frequency, TF over GST control) | 1.34 fold enrichment (6-mer frequency, TF over GST control) | 1.19 fold enrichment (6-mer frequency, TF over GST control) | 1.31 fold enrichment (6-mer frequency, TF over GST control) | 1.4 fold enrichment (6-mer frequency, TF over GST control) | 1.36 fold enrichment (6-mer frequency, TF over GST control) | 1.27 fold enrichment (6-mer frequency, TF over GST control) | 1.21 fold enrichment (6-mer frequency, TF over GST control) | 1.21 fold enrichment (6-mer frequency, TF over GST control) | 1.28 fold enrichment (6-mer frequency, TF over GST control)
TAATTG | 1.32 fold enrichment (6-mer frequency, TF over GST control) | 1.4 fold enrichment (6-mer frequency, TF over GST control) | 1.42 fold enrichment (6-mer frequency, TF over GST control) | 1.31 fold enrichment (6-mer frequency, TF over GST control) | 1.36 fold enrichment (6-mer frequency, TF over GST control) | 1.35 fold enrichment (6-mer frequency, TF over GST control) | 1.44 fold enrichment (6-mer frequency, TF over GST control) | 1.49 fold enrichment (6-mer frequency, TF over GST control) | 1.82 fold enrichment (6-mer frequency, TF over GST control) | 1.35 fold enrichment (6-mer frequency, TF over GST control)
